Hits are enriched below; roughly 19% of the tested compounds scored in any of these assays.
AMA1-RON2 inh: qHTS for Inhibitors of AMA1-RON; Towards Development of Antimalarial Drug Lead: Primary Screen | Plasmodium falciparum AMA1 (3D7) - RON2 peptide interaction | AlphaScreen AMA1-biotinylated RON2 peptide binding | Potency, µM (titrated, usually from 58.2 µM), for inactives: top-dose activity change, negative = inhibition, actives largely listed as inhibitors | hit rate 0.2% among 360,000 | AID 720542, 2013;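 note: potency is the fitted concentration of half-maximal effect; 0% = vehicle wells and -100% = peptide control; nearly all actives have a fitted effect of over 45% in size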
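AMA1 (3D7) with his tag at 25 nM final met compounds first, then biotinylated RON2 peptide at 25 nM; detection used donor plus acceptor beads, 10 µg/mL apiece, read by AlphaScreen after 30 min at room temperature.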
Pf growth 48h: Primary qHTS for delayed death inhibitors of the malarial parasite plastid, 48 hour incubation; P. falciparum luciferase growth in erythrocytes, 48 h; Potency, µM (titrated, usually from 28.7 µM), for inactives: at the highest dose activity change, negative = inhibition, most hits filed as inhibitors; hit rate 5.9% among 310,000; AID 504832, 2011; note: potency is the fitted concentration of half-maximal effect; % is set by controls: 0 for no effect and ±100 for the full control effect
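Firefly luciferase activity from engineered P. falciparum reports growth; inhibitors lower the luminescent signal. Cultures contained 2% hematocrit erythrocytes at 0.1% final parasitemia.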
Shiga toxin inh: A qHTS for Small Molecule Inhibitors of Shiga Toxin | hit rate 9.2% among 290,000 | Vero cells, Shiga toxin protein synthesis inhibition reporter | inhibition, % at 38.7 µM; in the data active = inhibition mostly above about 28%, no sharp cut-off; inactive = mostly below about 43%; note: 0% is about no effect
SARS PLpro yeast: qHTS of Yeast-based Assay for SARS-CoV PLP | S. cerevisiae expressing SARS-CoV PLpro, growth rescue | Potency, µM (doses to about 32.9 µM), inactives show at the top dose activity, positive = growth rescue, usual class: activators | hit rate 0.19% among 330,000; calls by dose curve; note: potency is the fitted concentration of half-maximal effect; 0% is about no effect; nearly all actives have a fitted effect of over 55% in size
Pf growth 96h: Primary qHTS for delayed death inhibitors of the malarial parasite plastid, 96 hour incubation. P. falciparum luciferase reporter growth, 96 h. Potency, µM (top dose mostly 28.7 µM), for the others: top-dose activity change, negative = inhibition, hits mostly inhibitors. hit rate 6.9% among 320,000; note: potency is the fitted concentration of half-maximal effect; % is set by controls: 0 for no effect and ±100 for the full control effect
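Two parasite generations (96 h, 37 C, 5% CO2) of compound exposure in infected erythrocytes (0.05% parasitemia, 2% hematocrit). Luciferase-reporter P. falciparum; decreased luminescence indicates inhibited growth, aimed at apicoplast-acting delayed death.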
CHX counter: Cycloheximide Counterscreen for Small Molecule Inhibitors of Shiga Toxin; max response, %; hit rate 12% among 300,000; cell reporter, cycloheximide protein synthesis inhibition counterscreen; in the data active = max response mostly above about 13%, no sharp cut-off; inactive = mostly below about 14%; note: read at 38.3 µM for the half of the compounds with a filed dose; 0% is about no effect
* hit, by the source's call; ? = inconclusive; . = no result shown; + = active, no number; [ ] = remark or other dose. Unless noted, calls come from the whole dose curve; as a rule, active = well fitted curve in the direction sought with a large enough effect; inconclusive = small, poorly fitted or top-dose-only effect, or another doubt; inactive = no such curve, though single readings can be large; an effect the other way counts as inactive or inconclusive.

SMILES | AMA1-RON2 inh | Pf growth 48h | Shiga toxin inh | SARS PLpro yeast | Pf growth 96h | CHX counter
COc1ccc(C)cc1-n1c(N)c(C#N)c(C#N)c1-c1ccc(OC)c(OC)c1OC | -5% | 12µM* | 2 | 4% | 50% | 1
CCCN(C(=O)CSc1nc2cc(S(=O)(=O)N(CC)CC)ccc2o1)C1CCS(=O)(=O)C1 (centres undefined) | 14% | ? | . | 5% | 5.2µM* | .
COc1ccc(CCN(C)CC(O)COc2c(C)ccc(C)c2C)cc1OC (centres undefined) | 18% | 15µM* | 7 | 1% | ? | 2
CC(C)(C)NCc1cc(Cl)ccc1OCc1ccccc1F | 3% | -17%[5.75 µM] | 10 | 1% | 8.3µM* | -6
CC(=O)c1sc(NC(=O)COc2ccc(Br)cc2)nc1C | 6% | 12% | -12 | 0% | 0% | 1
C[Se]CCC(N)C(=O)O (centres undefined) | . | 2% | 14 | . | ? | 1
O=C(CSc1nnc(Nc2ccccc2)s1)NN1C(=O)NC2(CCCCC2)C1=O | -5% | 13% | 9 | 8% | -10% | -2
COc1cccc(N2CCN(C(=O)c3ccc(=O)oc3)CC2C)c1 (centres undefined) | 0% | . | 9 | 7% | -23% | -6
FC(F)(F)c1cc(-c2ccccc2)nc(N2CCOCC2)n1 | 18% | 34% | -18 | 1% | 105% | 1
O=c1[nH]cnc(O)c1C1C=CC=CC=C1 | 4% | . | . | . | . | .
Cc1cc(/C=N/n2cnnc2)c(C)n1-c1ccc(OCc2ccc(F)cc2)cc1 | -26% | -6% | 27 | -32% | ? | 20*
Cc1ccc2c(c1)-c1c(cnn1CC(=O)Nc1ccccc1N1CCN(C)CC1)CO2 | -5% | 10µM* | -4 | 1% | -33% | -3
Cc1c(OC(C)C(=O)NCCCn2ccnc2)ccc2c3c(c(=O)oc12)CCC3 (centres undefined) | -12% | 12µM* | -5 | 3% | 12µM* | -2
S=c1[nH]nc(-c2ccccc2Cl)n1/N=C/C=C/c1ccco1 | 15% | 3% | 2 | 1% | -20% | -3
CN1CCN(C(=O)OC2CC3CC2[C@H]2CCCCN2C3=O)CC1 (some centres undefined) | -3% | . | . | . | . | .
Cc1nc(N)ncc1-c1ccc2c(c1)OCO2 | 2% | . | 23 | 9% | 36% | 13
Cc1ccc(-n2nc(C)c(NC(=O)CCl)c2C)cc1C | 10% | 4.1µM* | 101* | 27% | -1% | 33*
CCc1nc2oc3ccccc3c(=O)c2c(=O)n1CCOC | 5% | . | -1 | -1% | ? | -1
O=C1c2ccccc2C(=O)N1Cc1ccc2c(c1)OCO2 | 0% | 10% | -18 | -6% | . | 8
COc1ccc(Cl)cc1NC(=O)C1CC(c2ccccc2Cl)=NO1 (centres undefined) | 0% | . | . | . | . | .
Cc1nn(C)c(C)c1C(C)NC(=O)c1cc(COc2cncc(Cl)c2)on1 (centres undefined) | -1% | ? | -11 | ? | -1% | 15
CCOC(=O)c1c(NC(=S)N2CCCCC2)sc2c1CCN(C(=O)OCC)C2 | 0% | ? | 4 | 1% | ? | 1
O=C(NC1=NC2CCCCC2N1)c1ccccc1 (centres undefined) | 2% | 192% | 97* | 6% | . | 34*
Nn1c(SCC(=O)Nc2ccc(S(N)(=O)=O)cc2)nnc1-c1ccco1 | 51% | -19% | -10 | -7% | 13µM* | -4
CCOC(=O)c1sc(NC(=O)c2ccccc2)cc1C | 12% | . | 122* | -23% | ? | 70*
SMILES | AMA1-RON2 inh | Pf growth 48h | Shiga toxin inh | SARS PLpro yeast | Pf growth 96h | CHX counter
FC(F)(F)C(Oc1nc(Nc2ccc(Cl)cc2)nc(N2CCOCC2)n1)C(F)(F)F | 59% | ? | -3 | -5% | 25% | -2
CCOC(=O)c1sc(=S)n(-c2ccc3c(c2)OCO3)c1N | -8% | -22% | 30 | -7% | -16% | 30*
CS(=O)(=O)N1CCC(C(=O)Nc2ccc3c(c2)OCO3)CC1 | 1% | . | -13 | 3% | 21% | 8
O=C(O)c1ccccc1C(=O)NC1CCN(c2nccc(C(F)(F)F)n2)CC1 | 2% | . | -5 | -2% | 10% | -3
CCCCN(C)C(=O)CCC(=O)Nc1ccc2nc(N3CCOCC3)cc(C)c2c1 | 8% | 23% | 20 | 0% | ? | 29*
CCc1cc(C(=O)c2ccc(OC)cc2)c(NC(=O)CN2CCCCC2)s1 | 13% | 3.7µM* | -9 | 1% | 3.7µM* | -2
O=[N+]([O-])c1ccc2nc(C(O)C(O)c3nc4ccc([N+](=O)[O-])cc4[nH]3)[nH]c2c1 (centres undefined) | 49% | 3% | . | 3% | ? | 22*
CCN(C(=O)COC(=O)c1cccnc1Nc1ccccc1F)C1CCS(=O)(=O)C1 (centres undefined) | -5%[2.32 µM] | 153% | 54* | -3% | 159% | 62*
COc1ccc(NC(=O)Nc2ccc3oc(C)nc3c2)cc1 | -5% | 87% | 67* | -2% | ? | 30*
O=C1NC[C@H](CCCCN2C[C@H](Cc3ccc(O)cc3)N(CCc3ccccc3)C(=O)C2=O)N(CCC2CCCCC2)C1=O | 20% | . | . | . | . | .
CC1=CC(C)C2(COC(c3ccc[n+](C)c3)OC2)C(C)C1 (centres undefined) | -1% | ? | 25 | -1% | 10µM* | 7
O=C(CN1CCCCCC1)N/N=C/c1cccc(Cl)c1Cl | 4%[11.6 µM] | 37% | 105* | -16% | 0% | 24*
Cc1ccc(NC(=O)c2cnccn2)c(Br)c1 | 11% | 53% | . | 4% | ? | 26*
CCN(CC)CCNC(=O)c1ccc2c(=O)n(C3CCCC3)c(=S)[nH]c2c1 | 35% | 2.3µM* | -8 | 4% | 3% | -5
Cc1ccnc(SCC(=O)c2ccc(Br)cc2)c1C#N | -1%[11.6 µM] | 118% | 96* | -5% | 112% | 84*
O=C(Nc1nnc(Cc2ccc(Cl)cc2)s1)C1CCCO1 (centres undefined) | -8% | 16% | 40 | 0% | -17% | 18
Cc1ccc(CN2C(=NC(=O)CCC(=O)O)SC3CS(=O)(=O)CC32)cc1 (centres undefined) | 17% | -9% | -14 | -5% | 5% | -2
O=C(O)c1ccc(C2SCC(=O)N2Cc2ccccc2)cc1 (centres undefined) | 0% | -4% | -6 | -2% | 1.7µM* | -3
O=S(=O)(c1ccc2ccccc2c1)N1CCN(C(=S)Nc2ccc(F)cc2)CC1 | 8% | ? | -4 | 11% | ? | 2
CC(C)(C)c1nn(-c2ccccc2)c2[nH]c(=O)c(CNCc3ccco3)cc12 | 101% | ? | 18 | -14% | ? | 12
COc1cccc(/C=C2\SC(=O)N(CCC(=O)NC3CCS(=O)(=O)C3)C2=O)c1 (centres undefined) | 6% | -3% | 28 | -1% | 9.3µM* | -4
Cc1ccccc1-c1cc(C(=O)NCc2cccc(Br)c2)nn1CC1CC(c2cccc([N+](=O)[O-])c2)=NO1 (centres undefined) | -1% | . | . | 1% | . | .
CCOC(=O)c1c(NC(=O)CSc2cccc[n+]2[O-])sc(C(=O)Nc2ccccc2)c1C | -2% | 4% | 72* | -1% | ? | 27*
Cc1ccccc1-c1cc(=O)c2ccccc2o1 | -2% | . | . | -8% | . | .
C/C(=C\c1ccccc1)C(=O)NC1CCSC1=O (centres undefined) | 2% | 25% | 31 | -8% | 56% | 18*

Screens as filed in PubChem BioAssay.
